For five molecules, composite z-score and z-score results are on record in PubChem BioAssay.

Test [1] in a line: small molecules captured by biotinylated probe aFSTL3 – biochemical, small-molecule microarray, fluorescence 635/667, stem cell growth factor project, primary screen (AID 1064).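 Further: measures binding of the biotinylated anti-FSTL3 antibody to printed compounds.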 To be noted: higher = more signal.
Test [2] in a line: binders from COS7 lysate, DM2A8 probe, primary screen, torsin A project, cell lysate, small-molecule microarray, fluorescence 635/667 (AID 1065). The conditions noted are these: higher = more signal, COS7 lysate expressing mutant human TOR1A.
Test [3] in a line: small molecules captured by biotinylated probe aFGF2 – biochemical, small-molecule microarray, fluorescence 635/667, stem cell growth factor project, primary screen (AID 1067).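 Further: measures binding of biotinylated aFGF2 protein to printed compounds on slides; z-score merges feature fluorescence and signal-to-noise across triplicate slides.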 To be noted: higher = more signal.
The nature of test [4]: small molecules captured by biotinylated probe aFGF10 – biochemical, small-molecule microarray, fluorescence 635/667, stem cell growth factor project, primary screen (AID 1071).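 Further: score merges 667 nm spot intensity and signal to noise from triplicate slides.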 The conditions noted are these: higher = more signal.
Test [5] addresses Neurogenic locus notch homolog protein 2 (Homo sapiens) (UniProt Q04721). The test can be described thus: small molecules binding Notch2 protein – biochemical, small-molecule microarray, 635 nm fluorescence, stem cell growth factors, primary screen (AID 1073). The conditions noted are these: higher = more signal.
The target in test [6] is Pro-neuregulin-1, membrane-bound isoform (Homo sapiens) (UniProt Q02297). Description: small molecules binding neuregulin-1 protein – biochemical, small-molecule microarray, fluorescence 635/667, psychiatric disease protein project, primary screen (AID 1075).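 Further: score combines 667 nm spot fluorescence with signal to noise.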 The conditions noted are these: NRG1 binding, 635 nm fluorescence, higher = more signal.
Test [7] deals with Neuregulin-1 EGF-like domain. The test can be described thus: small molecules binding NRG1 EGF domain – biochemical, small-molecule microarray, 635 nm fluorescence, primary screen (AID 1081).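 Further: binding of the protein to compounds printed on small-molecule microarray slides.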 To be noted: higher = more signal.
Test [8] is described as follows: FRG1 expression reporter modulators in myotubes – cell-based, C2C12 myotubes, firefly/Renilla luciferase, luminescence, FRG1 inhibition for FSHD, primary screen (AID 1084). The conditions noted are these: FRG1 promoter luciferase, higher = more signal, called active from +8 up or from −8 down.
Test [9] can be described thus: small molecules captured by biotinylated probe aFST – biochemical, small-molecule microarray, fluorescence 635/667, stem cell growth factor project, primary screen (AID 1086).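 Further: score merges 667 nm fluorescence with signal-to-noise of each printed compound spot.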 The conditions noted are these: higher = more signal.
The nature of test [10]: binders of probe aHhip on microarray, primary screen, stem cell growth factor project, biochemical, small-molecule microarray, fluorescence 635/667 (AID 1087).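 Further: score merges spot fluorescence at 667nm with spot signal to noise ratio.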 To be noted: higher = more signal.
For test [11], the system named is PRMT1 (protein arginine N-methyltransferase 1). Description: small molecules binding arginine methyltransferase PRMT1 – biochemical, small-molecule microarray, 635 nm fluorescence, primary screen (AID 1088).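 Further: binding of Prmt1 protein to compounds spotted on small-molecule microarray slides.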 The conditions noted are these: higher = more signal.
Test [12] can be described thus: growth effects on S. cerevisiae YJM789 – YJM789 clinical isolate, OD600, 24 h, basal, primary screen (AID 1089).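 Further: growth of clinical yeast isolate S. cerevisiae YJM 789 seeded 1000 cells per well; test concentration not given here.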 The conditions noted are these: higher = more signal, called active from +8 up or from −8 down.
Test [13] in a line: S. pombe growth modifiers, basal conditions – strain 972, OD600, 24 h, no modulator, primary screen (AID 1090).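 Further: basal condition with compound alone and no growth modifier present; test concentration not given here.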 The conditions noted are these: S. pombe 972 growth, higher = more signal, called active from +8 up or from −8 down.
Test [14] in a line: budding yeast growth modifiers under rapamycin – strain BY4716, OD600, 96 h, primary screen (AID 1091). Further: test concentration not given here. The conditions noted are these: S. cerevisiae BY4716 + rapamycin, higher = more signal, called active from +8 up or from −8 down.
Test [15] addresses Torsin-1A-interacting protein 2 (Homo sapiens) (UniProt Q8NFQ8). The test can be described thus: small molecules binding lysate-expressed LULL1 – cell lysate, human LULL1 lysate, 635/667 nm fluorescence, primary screen (AID 1092).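 Further: probe is lysate of COS7 cells overexpressing human LULL1; score merges per-feature 667 nm fluorescence with signal-to-noise.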 The conditions noted are these: small-molecule microarray, hLULL1 lysate binding, 635 nm fluorescence; higher = more signal.
Test [16] is described as follows: optical density change of DRC41 E. coli – strain DRC41, OD650, 24 h, E. coli filamentation project, primary screen (AID 1093).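 Further: MC1000 strain lacking acrAB efflux and sulA so SOS filamentation is blocked; test concentration not given here.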 To be noted: E. coli DRC41 growth, higher = more signal, called active from +8 up or from −8 down.
Test [17] can be described thus: probe aLefty2 binding to arrayed compounds – biochemical, biotinylated probe, 635/667 nm fluorescence, primary screen (AID 1094).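 Further: score merges spot fluorescence near 667 nm with spot signal-to-noise ratio.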 To be noted: small-molecule microarray, higher = more signal.
Test [18] has as its system Noggin (protein binding on small-molecule microarray). The test can be described thus: small molecules binding Noggin protein – biochemical, 635/667 nm fluorescence, primary screen (AID 1095).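 Further: score merges 667 nm feature fluorescence with signal to noise over triplicate slides.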 The conditions noted are these: 635 nm fluorescence, higher = more signal.
Test [19] has as its target Neurogenic locus notch homolog protein 3 (Homo sapiens) (UniProt Q9UM47). Description: small molecules binding NOTCH3 protein – biochemical, 635/667 nm fluorescence, primary screen (AID 1096). To be noted: small-molecule microarray, 635 nm fluorescence, higher = more signal.
A short description of test [20]: probe aEGFR binding to arrayed compounds – biochemical, biotinylated probe, 635/667 nm fluorescence, primary screen (AID 1097).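 Further: probe is a biotinylated anti-EGFR antibody binding compounds printed on slides; score combines fluorescence near 667 nm and signal to noise of each spot.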 To be noted: small-molecule microarray, higher = more signal.

Each structure is given as a SMILES string. Activity calls are given as the source filed them.

Sequence of Pro-neuregulin-1, membrane-bound isoform (Homo sapiens) (Q02297 whole entry, looked up, the tested form may be a part, canonical isoform): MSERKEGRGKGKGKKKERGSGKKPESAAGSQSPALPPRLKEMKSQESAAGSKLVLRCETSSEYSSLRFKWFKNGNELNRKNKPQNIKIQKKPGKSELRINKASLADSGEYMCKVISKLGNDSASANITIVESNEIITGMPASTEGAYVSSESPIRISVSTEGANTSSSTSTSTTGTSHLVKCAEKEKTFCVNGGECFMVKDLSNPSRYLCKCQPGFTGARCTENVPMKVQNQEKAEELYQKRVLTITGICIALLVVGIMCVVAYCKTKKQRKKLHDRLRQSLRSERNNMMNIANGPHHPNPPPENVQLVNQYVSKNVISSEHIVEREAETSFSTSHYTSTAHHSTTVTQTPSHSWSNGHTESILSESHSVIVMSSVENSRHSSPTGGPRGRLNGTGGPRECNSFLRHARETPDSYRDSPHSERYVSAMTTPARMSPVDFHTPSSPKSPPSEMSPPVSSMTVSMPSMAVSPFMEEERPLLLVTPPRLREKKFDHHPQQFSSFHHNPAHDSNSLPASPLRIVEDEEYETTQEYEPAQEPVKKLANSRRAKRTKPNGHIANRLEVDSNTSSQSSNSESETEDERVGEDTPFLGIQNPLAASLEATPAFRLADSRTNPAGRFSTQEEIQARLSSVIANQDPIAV
Sequence of Neurogenic locus notch homolog protein 2 (Homo sapiens) (Q04721 whole entry, looked up, canonical isoform): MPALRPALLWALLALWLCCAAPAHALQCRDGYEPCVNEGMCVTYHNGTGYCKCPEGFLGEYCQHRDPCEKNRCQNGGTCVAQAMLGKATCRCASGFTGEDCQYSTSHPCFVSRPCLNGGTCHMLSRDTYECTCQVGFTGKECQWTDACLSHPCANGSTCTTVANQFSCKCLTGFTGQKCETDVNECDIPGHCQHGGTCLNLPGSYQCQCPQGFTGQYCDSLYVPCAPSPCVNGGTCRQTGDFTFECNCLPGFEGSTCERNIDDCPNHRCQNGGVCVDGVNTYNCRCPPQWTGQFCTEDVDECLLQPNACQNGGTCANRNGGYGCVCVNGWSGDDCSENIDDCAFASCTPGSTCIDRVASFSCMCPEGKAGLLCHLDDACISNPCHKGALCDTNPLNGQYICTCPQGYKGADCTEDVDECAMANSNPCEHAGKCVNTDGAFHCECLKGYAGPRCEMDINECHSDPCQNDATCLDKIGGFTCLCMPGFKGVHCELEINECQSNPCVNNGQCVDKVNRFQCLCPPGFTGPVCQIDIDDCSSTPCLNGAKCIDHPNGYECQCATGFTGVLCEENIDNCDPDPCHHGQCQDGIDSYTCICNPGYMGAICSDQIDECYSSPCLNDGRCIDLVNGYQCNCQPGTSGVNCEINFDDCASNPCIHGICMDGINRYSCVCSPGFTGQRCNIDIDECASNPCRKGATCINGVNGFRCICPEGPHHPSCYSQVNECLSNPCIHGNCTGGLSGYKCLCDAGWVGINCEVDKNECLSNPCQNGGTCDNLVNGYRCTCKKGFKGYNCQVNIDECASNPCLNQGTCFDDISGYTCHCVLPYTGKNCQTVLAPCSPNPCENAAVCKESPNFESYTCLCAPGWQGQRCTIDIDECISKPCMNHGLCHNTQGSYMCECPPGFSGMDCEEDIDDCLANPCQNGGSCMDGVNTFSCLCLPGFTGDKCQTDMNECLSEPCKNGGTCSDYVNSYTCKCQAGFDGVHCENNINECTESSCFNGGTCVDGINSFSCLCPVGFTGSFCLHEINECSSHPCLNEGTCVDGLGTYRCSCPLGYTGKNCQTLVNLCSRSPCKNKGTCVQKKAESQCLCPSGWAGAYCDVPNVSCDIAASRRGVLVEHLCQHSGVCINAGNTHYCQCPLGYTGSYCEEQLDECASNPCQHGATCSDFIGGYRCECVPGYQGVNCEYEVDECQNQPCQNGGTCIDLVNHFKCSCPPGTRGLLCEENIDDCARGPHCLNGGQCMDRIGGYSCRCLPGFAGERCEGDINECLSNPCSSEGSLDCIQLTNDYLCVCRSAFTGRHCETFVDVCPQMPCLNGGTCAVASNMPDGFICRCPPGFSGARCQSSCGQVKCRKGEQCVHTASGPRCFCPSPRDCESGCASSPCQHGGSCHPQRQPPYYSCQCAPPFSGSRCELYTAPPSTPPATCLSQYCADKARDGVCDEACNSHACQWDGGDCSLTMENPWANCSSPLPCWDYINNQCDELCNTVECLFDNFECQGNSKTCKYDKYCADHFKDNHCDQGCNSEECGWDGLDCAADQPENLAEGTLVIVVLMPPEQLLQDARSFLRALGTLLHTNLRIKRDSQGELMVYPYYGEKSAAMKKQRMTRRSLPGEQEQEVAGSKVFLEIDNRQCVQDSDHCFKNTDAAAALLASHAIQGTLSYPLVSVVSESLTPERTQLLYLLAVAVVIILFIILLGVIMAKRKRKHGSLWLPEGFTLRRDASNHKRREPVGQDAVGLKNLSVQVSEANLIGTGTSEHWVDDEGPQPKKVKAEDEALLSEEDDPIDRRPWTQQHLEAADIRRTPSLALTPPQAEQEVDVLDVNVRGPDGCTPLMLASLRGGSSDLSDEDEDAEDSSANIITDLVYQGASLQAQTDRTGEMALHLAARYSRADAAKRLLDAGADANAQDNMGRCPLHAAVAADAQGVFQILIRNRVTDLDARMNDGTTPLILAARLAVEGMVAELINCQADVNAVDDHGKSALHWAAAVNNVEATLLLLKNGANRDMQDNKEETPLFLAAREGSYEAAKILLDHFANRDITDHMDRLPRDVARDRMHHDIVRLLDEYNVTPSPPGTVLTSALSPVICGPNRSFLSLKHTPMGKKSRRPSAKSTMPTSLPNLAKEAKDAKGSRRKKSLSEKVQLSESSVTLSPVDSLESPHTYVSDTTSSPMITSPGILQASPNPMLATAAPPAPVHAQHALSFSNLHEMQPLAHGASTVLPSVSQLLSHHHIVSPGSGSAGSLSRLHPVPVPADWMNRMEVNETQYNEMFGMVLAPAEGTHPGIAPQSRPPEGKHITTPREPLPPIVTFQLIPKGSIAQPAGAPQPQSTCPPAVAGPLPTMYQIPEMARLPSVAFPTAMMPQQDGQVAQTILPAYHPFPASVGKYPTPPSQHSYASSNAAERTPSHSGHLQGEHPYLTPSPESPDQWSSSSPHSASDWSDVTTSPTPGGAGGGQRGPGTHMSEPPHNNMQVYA
Sequence of Torsin-1A-interacting protein 2 (Homo sapiens) (Q8NFQ8 whole entry, looked up): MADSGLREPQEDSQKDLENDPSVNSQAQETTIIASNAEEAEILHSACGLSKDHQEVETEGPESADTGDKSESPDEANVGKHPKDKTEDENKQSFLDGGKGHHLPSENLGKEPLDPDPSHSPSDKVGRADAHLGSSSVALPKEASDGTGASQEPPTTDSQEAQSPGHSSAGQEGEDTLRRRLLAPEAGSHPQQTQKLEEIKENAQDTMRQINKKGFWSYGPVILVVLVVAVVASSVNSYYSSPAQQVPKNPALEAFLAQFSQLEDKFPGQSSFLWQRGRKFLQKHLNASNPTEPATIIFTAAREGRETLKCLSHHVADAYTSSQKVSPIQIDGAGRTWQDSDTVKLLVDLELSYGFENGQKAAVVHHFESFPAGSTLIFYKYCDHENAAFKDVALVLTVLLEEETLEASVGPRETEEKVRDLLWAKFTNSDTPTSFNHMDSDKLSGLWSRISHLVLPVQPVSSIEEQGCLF

With `COC(=O)[C@H](C)NC(=O)CCC1CC(OC(=O)NCc2cccc3ccccc23)CC2(CCCC(COC(=O)NCCOc3ccccc3)O2)O1` (stereo not given in full), the composite z-score is -0.359 in test [1]; 0.222 in [2]; -0.0707 in test [3]; 0.15 in [4]; 0.708 in [5]; 1.27 in test [6]. In addition, the composite z-score in test [7] was 1.01; in test [9], 0.173; in test [10], -0.169; in test [11] it was 1.53; in test [15], 2.21; in test [17], -0.208. Besides, the composite z-score in test [18] is 0.11; in test [19], 0.377; in test [20], -0.145. The z-score in test [8] is 0.191 (inactive); in test [12], -0.534 (inactive); in test [13], -0.231 (inactive); in test [14], -0.576 (inactive); in [16], 0.544 (inactive).

Regarding `C[C@H]1C=CCC(=O)OC[C@H](C)C(=O)N2CCC[C@H]2C(=O)OC1`, the composite z-score was -0.815 in test [1]; 2.27 in test [2]; -0.291 in test [3]; -0.517 in test [4]; -0.594 in test [5]; -1.01 in test [6]. The composite z-score in test [7] was 1.32; in test [9], 0.227; in test [10], 0.107; in test [11], 1.54; in test [15], -1.44; in test [17], -0.228. The composite z-score in test [18] worked out at 2.09; in [19], 0.373; in test [20] it was 0.177. Besides, the z-score in [8] was 0.263 (inactive); in test [12] it was 0.94 (inactive); in [13], 0.499 (inactive); in test [14], -0.0933 (inactive); in test [16], 0.0085 (inactive).

For `CO[C@H]1COC(=O)CC=C[C@H](C)[C@H](OC)COC(=O)[C@@H](C)NC(=O)CC=C[C@@H]1C`, the composite z-score in [1] is -0.57; in test [2], 2.19; in test [3], -0.246; in [4], -0.225; in [5], -0.755; in [6] it was -0.468. The composite z-score was 0.659 in test [7]; -0.39 in test [9]; 0.172 in [10]; 1.56 in [11]; 0.525 in [15]; -0.0122 in test [17]. The composite z-score is 1.61 in [18], 0.346 in test [19] and -0.0313 in test [20]. Further, the z-score in test [8] was 0.484 (inactive); in test [12], -1.77 (inactive); in [13], -0.391 (inactive); in [14] it was -0.735 (inactive); in [16], -0.159 (inactive).

With `O=C1CCCC=C1C(O)C1CCCCC1` (stereo not given), the composite z-score in [1] is -0.53; in [2], 0.835; in test [3] it was -0.141; in test [4] it was 0.191; in test [5] it was -0.0306; in test [6] it was -0.594. The composite z-score was -0.593 in test [7]; -0.0962 in test [9]; 0.0373 in test [10]; -0.784 in test [11]; 0.2 in [15]; -0.0279 in test [17]. The values for the composite z-score in test [18], in test [19] and in [20] were -0.0241, 0.0627 and -0.294, respectively. Further, the z-score in test [8] was 0.0424 (inactive); in test [12], -0.711 (inactive); in test [13], 0.214 (inactive); in test [14], -0.478 (inactive); in test [16], 0.805 (inactive).

Regarding `CCOC(=O)[C@H](Cc1ccccc1)NC(=O)CCC1CC(OC(=O)NCc2ccc3c(c2)OCO3)CC2(CCCC(COC(=O)NCCCN3CCCC3=O)O2)O1` (stereo not given in full), the composite z-score was -0.578 in test [1]; 0.163 in test [2]; -0.0001 in [3]; 0.377 in [4]; 1.06 in [5]; 0.503 in test [6]. Also, the composite z-score in test [7] was 0.85; in test [9] it was 0.827; in [10], -0.248; in test [11] it was 1.55; in test [15], 2.08; in test [17], -0.117. Besides, the composite z-score in test [18] is 0.579; in test [19] it was 1; in test [20], -0.02. Further, the z-score in [8] was 1.5 (inactive); in [12], -0.395 (inactive); in test [13], 0.0418 (inactive); in test [14] it was -0.0655 (inactive); in [16] it was 0.187 (inactive).
